In ChEMBL document CHEMBL4513216, “Probing the Open Global Health Chemical Diversity Library for Multistage-Active Starting Points for Next-Generation Antimalarials” (ACS Infect Dis, 2020):
Among all 69,000 compounds or so, about 8,600 (12%) showed an effect of 50% or more. The entries come from a sample that favours strong results as a whole.

Tested on: Plasmodium berghei
Assay: Screen against P. berghei liver stage (PbLuc), transformed with Luciferase, at 10uM
Assay type: functional, HepG2
Conditions: tested at 10 uM

| Compound | INHIBITION [%] |
| --- | --- |
| Cc1nn(Cc2ccccc2)c(C)c1CNC1CCc2ncnn2C1 (stereo not drawn) | -10.1 |
| Cc1cc(CN2CC[C@H]3C(=O)N(c4ccccc4)CCO[C@H]3C2)no1 | -33.5 |
| Cc1noc(C)c1CNC(=O)Nc1ccc(N2CCSCC2)cc1 | 7.93 |
| CC(C)N(C)Cc1cnc2n1CCN(C(=O)Cc1ccccn1)C2 | 24.3 |
| O=C(CCc1ccc(Cl)cc1)NC1CCN(c2cccc(F)c2)CC1 | 47.3 |
| C[C@@H]1CN(c2nc3c(cc2C(N)=O)CCC3)CC[C@@]1(O)C1CCC1 | -2.93 |
| Cc1nn(C)cc1-c1cc(C(F)(F)F)nc(NC2CCCCC2)n1 | 58.9 |
| Brc1ccc2[nH]c3c(c2c1)CCCC3c1nn[nH]n1 (stereo not drawn) | 0.0996 |
| COc1cccc(CNCC2(COc3cccnc3)C[C@@H](O)[C@@H](O)C2)c1 (stereo partly drawn) | 46.4 |
| CS(=O)(=O)C1CCN(S(=O)(=O)c2ccc(F)c(F)c2)C1 (stereo not drawn) | 21.2 |
| CC(=O)N1C[C@@H](F)[C@@H](OCc2nc3ccccc3o2)C1 | -15.6 |
| CC(c1cccc(S(N)(=O)=O)c1)N(C)CCc1ccccc1 (stereo not drawn) | 33.6 |
| O=C(Nc1nncs1)N1CCC(CCO)CC1 | 66.6 |
| CC(=O)N1CC2(CCNCC2)c2cc(Cl)ccc21 | 14.9 |
| Cc1ccsc1CN(Cc1ncccc1C(=O)O)C1CC1 | 31.9 |
| NC(=O)C1CN(C(=O)Nc2ccccc2OCC(F)(F)F)CCO1 (stereo not drawn) | 31.2 |
| CN(C)CC(=O)N1CCC2(CC1)COc1ccccc1S(=O)(=O)N(C)C2 | 50 |
| COc1ccc(OC)c(CN2CCc3nc4ccsc4c(=O)n3CC2)c1 | 14.7 |
| Cc1ncc(CC(=O)N2CCC(N3C[C@@H](C)O[C@@H](C)C3)CC2)c(=O)[nH]1 | 37.4 |
| Cc1cc(C)n(CC(=O)N2CCC(c3nc(C(C)C)no3)CC2)n1 | -6.42 |
| CC(c1ccncn1)N(C)Cc1cc(O)c2cc(F)ccc2n1 (stereo not drawn) | 28.3 |
| COCC(NC1CCSCC1)c1ccnn1C (stereo not drawn) | 47.6 |

| Compound | INHIBITION [%] |
| --- | --- |
| Cc1cc(CN(C)C(=O)CN2CC3(CCNCC3)OC2=O)n(C)n1 | 64.8 |
| CCN1CCN(c2ccc(CNC(=O)c3sccc3C)cn2)CC1 | -23.8 |
| O=C(COc1ccc(Cl)cc1)Nc1cnc(N2CCOCC2)nc1 | 52.7 |
| NCC1Cc2cc(Oc3cc(F)c(CN4CCCC4)c(F)c3)ccc2O1 (stereo not drawn) | 74 |
| CCN(CC)Cc1nc2c(o1)CN(C(=O)c1ccncc1F)C2 | 3.17 |
| COCC1c2nnn(CC3CC3)c2CCN1C(=O)c1cccn1C (stereo not drawn) | -56.2 |
| CCc1nccn1C1CCCN(C(=O)c2ccc3c(c2)OCO3)C1 (stereo not drawn) | 34.9 |
| Cc1nn(C)c(C)c1C1CCCN1C(=O)CCCc1ccccn1 (stereo not drawn) | 23.4 |
| CCCN(Cc1cccc(OCCO)c1)Cc1ccccc1OC | 25 |
| Cc1ccc(CN2CCn3cc(CN(C)Cc4ccco4)nc3C2)o1 | -3.16 |
| CCc1nncn1CCNC(=O)N1CCN(Cc2ccccc2)CC1 | 35.3 |
| COCCCN(CCOC)C(=O)Nc1ccccc1-n1cccn1 | 32.2 |
| CSc1ccc(CN(CCO)C(=O)CCc2cccc(F)c2)cc1 | -1.04 |
| Cc1cc2ccccc2n1CC(=O)Nc1ccnn1CC1CCOC1 (stereo not drawn) | 40.7 |
| CCOC(=O)N1[C@@H](c2ccco2)[C@@H](C(=O)O)C[C@]12CCCCNC2=O | -8.8 |
| Cc1cccc(NS(=O)(=O)c2cc3c(c(C(=O)O)c2)OCCO3)c1 | 7.27 |
| CN(Cc1ccc([S+](C)[O-])cc1)c1cncc(Cl)n1 (stereo not drawn) | 52.2 |
| COCCNC(=O)c1nnc2ccc(N3CCOCC3)cc2n1 | 54 |
| c1cncc(CN2Cc3nccn3CC(Cn3cccn3)C2)c1 (stereo not drawn) | 30.3 |
| CN(CC1Cc2ccccc2CN1C)C(=O)CSc1ccccn1 (stereo not drawn) | -4.91 |
| N#Cc1ccc(NCc2cccc(COC3CCOCC3)c2)nc1 | 7.58 |
| CC(=O)N1CCCC1CCc1ccnc(-c2cncnc2)c1 (stereo not drawn) | 27.45 |

| Compound | INHIBITION [%] |
| --- | --- |
| CNS(=O)(=O)c1ccc(CN2CCCN(CC(C)C)CC2)cc1 | 34.1 |
| CCc1nccn1CCC(=O)N1C[C@@H]2CC[C@H]1CN(C(=O)N(C)C)C2 | 50.2 |
| O=C(c1csc2nc(-c3ccc(Cl)cc3)cn12)N1CCCC(CO)C1 (stereo not drawn) | -16.6 |
| O=C(CCCNC(=O)NCC1CCCO1)Nc1ccc(Cl)cc1 (stereo not drawn) | 25.8 |
| CC(C)(O)CN1CCN(C(=O)c2cccc(CC#N)c2)CC1 | -9.76 |
| Cn1cc(N2CCC3(CCCN(Cc4ccoc4)C3)C2=O)cn1 (stereo not drawn) | -2.72 |
| Clc1ccc(COCC2CCN(Cc3ccccn3)CC2)cc1 | 62.3 |
| COCCN1CCCC(c2ncc(C(=O)N(C)C)c(C)n2)C1 (stereo not drawn) | 9.98 |
| Clc1cc(Cl)cc(OCCN2CCC(n3cncn3)CC2)c1 | 62.4 |
| CC1CCCN(C(=O)CCc2cccnc2)C1 (stereo not drawn) | 20.9 |
| CO[C@@H]1CCN(c2ncc(F)cn2)[C@@H]2CN(CC3CC3)C[C@@H]21 | 60.3 |
| COc1cc(N2C[C@H]3CCC[C@@H](CN(C)C4CC4)[C@H]3C2)ncn1 | 20.6 |
| CCNC(c1cccnc1)c1ccc(F)cc1F (stereo not drawn) | 30.6 |
| CC(C)c1nc(C2CCCN2CCS(=O)(=O)c2ccccc2)no1 (stereo not drawn) | -12.6 |
| CCOCCCNC(=O)CN(c1ccc(F)c(F)c1)S(C)(=O)=O | 43.3 |
| Cc1noc(CN(C)c2nc(-c3ccco3)nc3c2CCN(C)CC3)n1 | 28.8 |
| CS(=O)(=O)N1CC[C@H]2C[C@@H](C(=O)N3CCOCC3)O[C@@H]2C1 | 25.4 |
| CCn1nc(CC(C)C)cc1C(=O)N1CC(c2ccncc2)C1 | 57.4 |
| O=C(NC(CC(F)(F)F)c1ccc(Cl)cc1)c1nc(=O)[nH][nH]1 (stereo not drawn) | -7.17 |
| O=C(CCNC(=O)c1ccoc1)Nc1cccc(F)c1 | -4.82 |
| Fc1cc(F)cc(CN2CCC(c3cc4ncccc4cn3)CC2)c1 | 32.3 |
| Cn1cc(C(=O)N2CCCC(c3ccncc3)C2)cn1 (stereo not drawn) | -16.5 |

| Compound | INHIBITION [%] |
| --- | --- |
| Cn1c(C(F)(F)F)nn(CCNC(=O)Nc2ccccc2Cl)c1=O | 21 |
| O=S(=O)(c1cccs1)N1CCCn2nnc(CN3CCCCC3)c2C1 | 23.2 |
| CC1CCCN(Cc2cccc(C(=O)Nc3nccs3)c2)C1 (stereo not drawn) | -37.8 |
| Cc1nc2c(NCC(C)N(C)c3ccccc3)ncnc2o1 (stereo not drawn) | 67.7 |
| CCc1ccc(C(=O)N2CCC(N(C)C(=O)OC(C)(C)C)C2)o1 (stereo not drawn) | 71.2 |
| CCC(=O)N1CCN(c2ncnc3cc4c(cc23)OCCO4)CC1 | 41.6 |
| Cc1ccc(CN2CC(O)CN(C(=O)OCC(C)C)CC2=O)cc1 (stereo not drawn) | 18.4 |
| CCS(=O)(=O)N1CCC2(CN(c3cccc(F)c3)C(=O)CN2C)C1 (stereo not drawn) | 19.4 |
| Cc1nc(N2CCCC(N3CCCC3)C2)c2cnn(C)c2n1 (stereo not drawn) | 55.1 |
| COc1cccc(Cn2ncnc2COC(C)C)c1 | -16.1 |
| C[C@@H]1CN(C(=O)CCN2CCCC2)CC[C@@]1(O)C1CCC1 | 27.9 |
| Cc1nnc(NCc2ccccc2F)c(C#N)c1C | 1.35 |
| CC(C)NC(=O)C1CCN(c2nc3nc[nH]c(=O)c3s2)CC1 | 4.35 |
| COc1ccccc1CNc1ncc(-c2cc(C)no2)c(C(C)C)n1 | 79.7 |
| CCS(=O)(=O)N1CCCn2nnc(Cn3cccc3)c2C1 | 36.5 |
| COc1ccc(C(=O)N2CC[C@@H]3[C@H](CC2)N(C)CCS3(=O)=O)cc1 | -14.3 |
| CC(C)=CCCC(C)CN1CCC(n2cc(C(=O)NCCO)nn2)CC1 (stereo not drawn) | 60.9 |
| Cc1nc(CN2CCCCC2Cn2cncn2)nc2ccccc12 (stereo not drawn) | 51.3 |
| CCc1ccc(NC(=O)N2C[C@@H]3C[C@H](C(=O)NC4CCC4)[C@H](C2)O3)cc1 | -50 |
| CC(C)CN1CCCC1c1ccc(C(=O)Nc2cn(C)nn2)s1 (stereo not drawn) | 47.9 |
| c1cnc2c(c1)cc([C@H]1CCCO1)n2CCN1CCCC1 | 17.1 |
| CC(C)c1nc(C2CCCN(C(=O)Cn3ccccc3=O)C2)no1 (stereo not drawn) | -7.31 |

| Compound | INHIBITION [%] |
| --- | --- |
| CCn1nc2c(cc1=O)CN(c1ncnc3ccsc13)CC2 | 93.6 |
| CCCc1cnc(C)nc1N1CCC2(CCCO2)CC1 | 13.1 |
| O=C(COc1cccc2c1CCC2=O)NCc1ccccc1Cl | 50 |
| O=C(c1ccccc1)N1C[C@H]2CCC[C@@]2(COCc2ccncc2)C1 | -4.88 |
| O=C(NCc1ccc(Cl)cc1)C1CCCN(c2ccc3nncn3n2)C1 (stereo not drawn) | 15.7 |
| CN(C)c1cc(N(C)Cc2cc(C(C)(C)C)n[nH]2)ncn1 | -82.7 |
| CCNC(=O)CC1CC2(CCN(C(C)=O)CC2)c2cc(F)ccc21 (stereo not drawn) | 31.4 |
| CC(CN1CCOCC1)NC(=O)NCc1ccc(Cl)s1 (stereo not drawn) | -34.7 |
| CN(Cc1ccccc1F)C(=O)c1cc(Cl)c[nH]1 | 15.4 |
| COCCN1CCC(C)(c2cc(O)[nH]n2)CC1 | 9.05 |
| COc1cc(C)sc1C(=O)N1CC(c2cccnc2)C1 | 56.8 |
| NC(=O)c1cccc2nc([C@H]3CCN(Cc4ccccc4F)C3)[nH]c12 | 14.9 |
| c1ccc(C2CN(C3CC3)CC3(CCN(Cc4ncc[nH]4)CC3)C2)cc1 (stereo not drawn) | 53.3 |
| CN1CCN(C(=O)c2cc[nH]c(=O)c2)Cc2ccccc21 | 20 |
| COC(=O)[C@H](C)NC(=O)c1cc(-c2cccc(Cl)c2)no1 | 3.16 |
| Cc1cc(NC(=O)CN2CCCC2Cn2nc(C)nc2C)n(C)n1 (stereo not drawn) | 38.8 |
| O=C(c1ccnnc1)N1C[C@H](OCc2ccccn2)[C@H]2COC[C@H]21 | 5.67 |
| CN(C)C(=O)c1cncnc1-c1ccc(CNC(=O)C2CCCO2)cc1 (stereo not drawn) | 4.615 |
| CC(=O)N1CCN(Cc2nnc(C(C)(C)C)o2)CC1 | -33.2 |
| Cc1cccc(CN2C(=O)CO[C@@H]3CN(C4CCOCC4)C[C@H]32)c1 | -18.2 |
